In PubChem BioAssay (NCI):
The panel holds about 83,000 compounds, 20% with a hit somewhere; the sample as a whole holds those more often.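 Values shown are percent growth following 48 h exposure of cells in 96-well plates to a single concentration of compound; below 10 was considered active.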 Values without a mark were called inactive. Activity calls are given as the source filed them.

Assays:
Experiment in all cases: NCI-60 one-dose screen, 48 h (100 = growth as untreated, 0 = no growth, -100 = all killed)
[1] = system: DU-145 prostate; conditions: 10 µM unless noted
[2] = system: K-562 leukemia; conditions: 10 µM unless noted
[3] = system: MALME-3M melanoma; conditions: 10 µM unless noted
[4] = system: MDA-MB-231 breast; conditions: 10 µM unless noted
[5] = system: RXF 393 renal; conditions: 10 µM unless noted
[6] = system: SF-268 CNS; conditions: 10 µM unless noted
[7] = system: SF-295 CNS; conditions: 10 µM unless noted
[8] = system: SF-539 CNS; conditions: 10 µM unless noted
[9] = system: UACC-257 melanoma; conditions: 10 µM
[10] = system: M14 melanoma; conditions: 10 µM unless noted
[11] = system: HCT-15 colon; conditions: 10 µM unless noted
[12] = system: HT29 colon; conditions: 10 µM unless noted
[13] = system: SNB-19 CNS; conditions: 10 µM unless noted
[14] = system: U251 CNS; conditions: 10 µM unless noted
[15] = system: PC-3 prostate; conditions: 10 µM unless noted
[16] = system: SK-MEL-5 melanoma; conditions: 10 µM unless noted
[17] = system: UACC-62 melanoma; conditions: 10 µM unless noted
[18] = system: LOX IMVI melanoma; conditions: 10 µM unless noted
[19] = system: SK-MEL-28 melanoma; conditions: 10 µM unless noted
[20] = system: SNB-75 CNS; conditions: 10 µM unless noted

## CCCCCCCCNC(=O)c1ccc(Cn2c(CCCC)nc3c(N)nc4ccccc4c32)cc1
[1]
  growth: 27.7%
[2]
  growth: -59.9% (active)
[3]
  growth: -82.9% (active)
[4]
  growth: -71.6% (active)
[5]
  growth: 23.3%
[6]
  growth: 53.7%
[7]
  growth: -80.8% (active)
[8]
  growth: -87.1% (active)
[9]
  growth: -70.3% (active)
[10]
  growth: -80.4% (active)
[11]
  growth: -55.8% (active)
[12]
  growth: -23% (active)
[13]
  growth: 14.9%
[14]
  growth: -59% (active)
[15]
  growth: 41.5%
[16]
  growth: -96.8% (active)
[17]
  growth: 23.4%
[18]
  growth: -86.3% (active)
[19]
  growth: -94% (active)

## N#Cc1c(-c2cccs2)cc(-c2cnccn2)nc1SCC(=O)NNC(=S)Nc1ccc(F)cc1
[1]
  growth: 109%
[2]
  growth: 92.2%
[3]
  growth: 127%
[4]
  growth: 94.5%
[5]
  growth: 141%
[6]
  growth: 106%
[7]
  growth: 106%
[8]
  growth: 98.1%
[9]
  growth: 112%
[10]
  growth: 104%
[11]
  growth: 102%
[12]
  growth: 116%
[13]
  growth: 94.7%
[14]
  growth: 101%
[15]
  growth: 99.3%
[16]
  growth: 89.5%
[17]
  growth: 87.8%
[18]
  growth: 72.1%
[19]
  growth: 114%

## O=C(Nc1cccc(-c2nc(-c3ccc(NC(=O)c4cccnc4)cc3Cl)no2)c1)Nc1ccc(NC(=O)C2CC2)c(C(F)(F)F)c1
[1]
  growth: -26.1% (active)
[2]
  growth: 1.44% (active)
[3]
  growth: -78.6% (active)
[4]
  growth: -59.5% (active)
[5]
  growth: -82% (active)
[6]
  growth: -23.2% (active)
[7]
  growth: -81.1% (active)
[8]
  growth: -86.9% (active)
[9]
  growth: -45.5% (active)
[10]
  growth: -53.3% (active)
[11]
  growth: 9.01% (active)
[12]
  growth: -26.8% (active)
[20]
  growth: -73.7% (active)
[13]
  growth: -0.276% (active)
[14]
  growth: -48% (active)
[15]
  growth: -65.8% (active)
[17]
  growth: -81.9% (active)
[18]
  growth: -93.3% (active)
[19]
  growth: -83.7% (active)

## CCCC(=O)NC(c1cccnc1)c1cc(Cl)c2cccnc2c1O (stereo unspecified)
[1]
  growth: 62.9%
[2]
  growth: 19.7%
[3]
  growth: 79.6%
[4]
  growth: 45.1%
[5]
  growth: 80.5%
[6]
  growth: 42.7%
[7]
  growth: 10.8%
[8]
  growth: 38%
[9]
  growth: 34.9%
[10]
  growth: 44%
[11]
  growth: 18.5%
[12]
  growth: 35.5%
[13]
  growth: 19.4%
[14]
  growth: 24.2%
[15]
  growth: 41.1%
[16]
  growth: 34.3%
[17]
  growth: 23.8%
[18]
  growth: 32.7%
[19]
  growth: 51.9%

## Oc1ccc(CSc2nnc(-c3ccncc3)n2-c2ccccc2)c2cccnc12
[1]
  growth: 28.2%
[2]
  growth: 18.4%
[3]
  growth: 31.8%
[4]
  growth: 30.7%
[5]
  growth: 23.6%
[6]
  growth: 23.1%
[7]
  growth: 4.58% (active)
[8]
  growth: 21.1%
[9]
  growth: 10.7%
[10]
  growth: 23.1%
[11]
  growth: 15.1%
[12]
  growth: 96%
[13]
  growth: 12.7%
[14]
  growth: 15.8%
[15]
  growth: 18.9%
[16]
  growth: 1.83% (active)
[17]
  growth: -4.64% (active)
[18]
  growth: 20.4%
[19]
  growth: 29.4%

## Oc1ccc(-c2nnc(SCc3ccc(O)c4ncccc34)o2)cc1
[1]
  growth: 21.2%
[2]
  growth: 14.2%
[3]
  growth: 18.7%
[4]
  growth: 24.5%
[5]
  growth: -3.04% (active)
[6]
  growth: 15.9%
[7]
  growth: 0.187% (active)
[8]
  growth: 13.8%
[9]
  growth: 1.45% (active)
[10]
  growth: 0.609% (active)
[11]
  growth: 7.43% (active)
[12]
  growth: 24%
[13]
  growth: 12.8%
[14]
  growth: 13.2%
[15]
  growth: 9.97% (active)
[16]
  growth: -17.1% (active)
[17]
  growth: -12.7% (active)
[18]
  growth: 7.94% (active)
[19]
  growth: 22.7%

## O=C(O)c1ccc(-n2cc(CNc3ccc(F)cc3)c(-c3ccc(C(F)(F)F)cc3)n2)cc1
[1]
  growth: 98.2%
[2]
  growth: 58.6%
[3]
  growth: 97.6%
[4]
  growth: 100%
[5]
  growth: 88.2%
[6]
  growth: 80.9%
[7]
  growth: 63.9%
[8]
  growth: 88.8%
[9]
  growth: 90.9%
[10]
  growth: 92.6%
[11]
  growth: 65.4%
[12]
  growth: 96.9%
[13]
  growth: 84.3%
[14]
  growth: 79.3%
[15]
  growth: 79.4%
[16]
  growth: 67.9%
[17]
  growth: 89.9%
[18]
  growth: 99.5%
[19]
  growth: 88.1%

## COc1cc2cc(Oc3ccc(NC(=O)c4cccc(C(F)(F)F)c4)cc3)c(C)nc2cc1OCCN(C)C
[1]
  growth: 68.6%
[2]
  growth: 7.14% (active)
[3]
  growth: -73.7% (active)
[4]
  growth: 79%
[5]
  growth: 39.6%
[6]
  growth: 92%
[7]
  growth: -50.5% (active)
[8]
  growth: 63.3%
[9]
  growth: 93.2%
[10]
  growth: 80.8%
[11]
  growth: -8.74% (active)
[12]
  growth: 27.5%
[13]
  growth: 94.2%
[14]
  growth: 63.4%
[15]
  growth: 74.2%
[16]
  growth: -7.47% (active)
[17]
  growth: 89.4%
[18]
  growth: -81.3% (active)
[19]
  growth: 72.2%

## COc1cc(/C=C2\SC(=O)NC2=O)ccc1OCC(=O)Nc1ccc(C(=O)/C=C/c2cc3ccccc3nc2Cl)cc1
[1]
  growth: 96.9%
[2]
  growth: 49.4%
[3]
  growth: 89%
[4]
  growth: 88.6%
[5]
  growth: 77.1%
[6]
  growth: 85.8%
[7]
  growth: 87%
[8]
  growth: 83.2%
[9]
  growth: 86.3%
[10]
  growth: 85.6%
[11]
  growth: 89.7%
[12]
  growth: 69.9%
[13]
  growth: 85.6%
[14]
  growth: 90.3%
[15]
  growth: 82.1%
[16]
  growth: 32.7%
[17]
  growth: 84.3%
[18]
  growth: 81.6%
[19]
  growth: 105%

## NC(=S)N/N=C(/C=C/c1cn(-c2ccccc2)nc1-c1ccc(Cl)cc1)c1cc2ccccc2oc1=O
[1]
  growth: 57.7%
[2]
  growth: 20.8%
[3]
  growth: 71.2%
[4]
  growth: 48.9%
[5]
  growth: 106%
[6]
  growth: 52.9%
[7]
  growth: 25.2%
[8]
  growth: 51.1%
[9]
  growth: 76.3%
[10]
  growth: 54.1%
[11]
  growth: 19.9%
[12]
  growth: 36.1%
[13]
  growth: 47.6%
[14]
  growth: 35.4%
[15]
  growth: 28%
[16]
  growth: 30.4%
[17]
  growth: 49.6%
[18]
  growth: 36%
[19]
  growth: 73%

## c1ccc(-c2c(-c3ccccc3)[n+](Cc3ccc4ccccc4c3)c(-c3ccccc3)n2Cc2ccc3ccccc3c2)cc1
[1]
  growth: -92.6% (active)
[2]
  growth: -30.9% (active)
[3]
  growth: -82.5% (active)
[4]
  growth: -85.6% (active)
[5]
  growth: -91.9% (active)
[6]
  growth: -73.5% (active)
[7]
  growth: -91.3% (active)
[8]
  growth: -90% (active)
[9]
  growth: -56.6% (active)
[10]
  growth: -72% (active)
[11]
  growth: -81.7% (active)
[12]
  growth: -70.1% (active)
[20]
  growth: -78.4% (active)
[13]
  growth: -94.9% (active)
[14]
  growth: -78.8% (active)
[15]
  growth: -87.3% (active)
[17]
  growth: -88.6% (active)
[18]
  growth: -89.8% (active)
[19]
  growth: -93.3% (active)

## CC1=C2C(=C[C@@](C)(COS(N)(=O)=O)[C@@H]2O)C(=O)[C@](C)(O)C12CC2
[1]
  growth: 15.3%
[2]
  growth: 97.2%
[3]
  growth: 88.3%
[4]
  growth: 83%
[5]
  growth: -30.2% (active)
[6]
  growth: 32.2%
[7]
  growth: 20.5%
[8]
  growth: 64.9%
[9]
  growth: 89.3%
[10]
  growth: 76.7%
[11]
  growth: 67.6%
[12]
  growth: 56.8%
[20]
  growth: 72.6%
[13]
  growth: 72.4%
[14]
  growth: 71.8%
[15]
  growth: 58.5%
[17]
  growth: 62.1%
[18]
  growth: 77%
[19]
  growth: 87.6%

## CN(c1ccc(Br)cc1)S(=O)(=O)c1ccc(-c2cnc(C3CC3)o2)cc1
[1]
  growth: 26.2%
[2]
  growth: 7.96% (active)
[3]
  growth: 63.8%
[4]
  growth: 29.9%
[5]
  growth: 6.23% (active)
[6]
  growth: 65.9%
[7]
  growth: -0.0962% (active)
[8]
  growth: 1.56% (active)
[9]
  growth: 67.3%
[10]
  growth: 8.2% (active)
[11]
  growth: 17.7%
[12]
  growth: 11%
[13]
  growth: 37.3%
[14]
  growth: 22.7%
[15]
  growth: 22.4%
[16]
  growth: 30%
[17]
  growth: 28.5%
[19]
  growth: 58.1%

## CCOc1ccc2nc(NC(=O)Nc3ccccc3C)sc2c1
[1]
  growth: 70.3%
[2]
  growth: 14.6%
[3]
  growth: 48.6%
[4]
  growth: 71.2%
[5]
  growth: 49.5%
[6]
  growth: 78.6%
[7]
  growth: 35.2%
[8]
  growth: 57.1%
[9]
  growth: 68.4%
[10]
  growth: 23.4%
[11]
  growth: 27%
[12]
  growth: 14.9%
[13]
  growth: 53.8%
[14]
  growth: 48.2%
[15]
  growth: 57.6%
[16]
  growth: 59.6%
[17]
  growth: 47.2%
[19]
  growth: 54.1%

## CN(c1ccc(F)cc1)S(=O)(=O)c1ccc(-c2cnc(C3CC3)o2)cc1
[1]
  growth: 23.5%
[2]
  growth: 10.3%
[3]
  growth: 65.3%
[4]
  growth: 28.4%
[5]
  growth: -8.88% (active)
[6]
  growth: 64.2%
[7]
  growth: -12.9% (active)
[8]
  growth: 4.96% (active)
[9]
  growth: 70.9%
[10]
  growth: 14.6%
[11]
  growth: 17.9%
[12]
  growth: 13.9%
[13]
  growth: 36.9%
[14]
  growth: 23.3%
[15]
  growth: 17.8%
[16]
  growth: 26.8%
[17]
  growth: 30.5%
[19]
  growth: 56.7%

## O=C1[C@H]2Cc3c([nH]c4ccccc34)[C@@H](c3ccc(Cl)cc3)N2C(=O)CN1C1CCN(Cc2c(Cl)cccc2Cl)CC1
[1]
  growth: 90.4%
[2]
  growth: 81.6%
[3]
  growth: 65.8%
[4]
  growth: 53%
[5]
  growth: 109%
[6]
  growth: 85.6%
[7]
  growth: 73%
[8]
  growth: 77.7%
[9]
  growth: 102%
[10]
  growth: 84.5%
[11]
  growth: 54.5%
[12]
  growth: 81.8%
[13]
  growth: 94.2%
[14]
  growth: 91.2%
[15]
  growth: 70.8%
[16]
  growth: 90.1%
[17]
  growth: 81.8%
[18]
  growth: -89% (active)
[19]
  growth: 103%
